The text below walks through data of PubChem BioAssay (NCATS).

Results filed as inconclusive are left out. Values without a mark were called inactive. The source made the active and inactive calls. Unless noted, the call rests on the fitted dose curve.

In the first test the target is Cytochrome P450 1A2 (Homo sapiens) (UniProt P05177). The test can be described thus: p450-cyp1a2 (AID 410). Further: potency means the concentration at half of the fitted maximal effect.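 On activity change, negative = inhibition: -100% = full effect of reference inhibitor.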 Particulars: recombinant CYP1A2, luciferin-ME demethylation, luminescence; series mostly up to 25.6 µM. The method, boiled down: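 O-Demethylation of luciferin 6' methyl ether by human CYP1A2 is monitored as luciferase luminescence. Substrate sits at Km (100uM); enzyme is 20nM. Values are scaled to 57 uM furafylline as maximal inhibition.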
Sequence of Cytochrome P450 1A2 (Homo sapiens) (P05177 whole entry, looked up): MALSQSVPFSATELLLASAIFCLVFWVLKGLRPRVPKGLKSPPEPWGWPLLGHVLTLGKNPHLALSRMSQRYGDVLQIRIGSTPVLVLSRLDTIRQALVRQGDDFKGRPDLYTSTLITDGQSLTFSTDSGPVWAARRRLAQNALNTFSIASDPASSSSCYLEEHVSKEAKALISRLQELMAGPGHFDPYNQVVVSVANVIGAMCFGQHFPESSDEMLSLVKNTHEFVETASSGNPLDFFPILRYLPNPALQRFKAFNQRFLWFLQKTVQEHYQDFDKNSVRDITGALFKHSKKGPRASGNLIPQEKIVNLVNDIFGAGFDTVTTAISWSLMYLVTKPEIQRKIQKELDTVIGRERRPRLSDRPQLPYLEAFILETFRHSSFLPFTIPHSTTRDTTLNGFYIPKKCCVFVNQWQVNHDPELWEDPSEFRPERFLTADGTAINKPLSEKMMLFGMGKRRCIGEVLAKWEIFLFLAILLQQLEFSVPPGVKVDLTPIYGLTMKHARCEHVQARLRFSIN
Regarding `c1ccc(CN2CC[C@@]3(CCCNC3)C2)cc1`, the Potency entry was “inactive”.
Still for that read-out and setting: the result for `c1csc(CN2CC[C@@]3(CCCNC3)C2)n1` reads “inactive”.
Still for that read-out and setting: then `COC(=O)N1CCC2(CCCN(C)C2)CC1`, with “inactive”; and `Cc1noc(C)c1C(=O)N1CCC2(CCCN(CC(C)C)C2)CC1`, with “inactive”.
Still for that read-out and setting: then `CN1CC[C@@]2(CCCN(C(=O)c3ccncc3)C2)C1`, with “inactive”; and `c1ccc(N2CC3(CCNCC3)C2)cc1`, with “inactive”.
With `Clc1ccccc1-c1cncnc1NCCc1cnc[nH]1`, the Potency is 1.58 µM (active).
Same read-out and setting: then `CN1CC[C@@]2(CCCN(C(=O)Oc3ccccc3)C2)C1`, with “inactive”.
The same measure, in the same setting: then `O=C(c1csnn1)N1CCC2(CC1)CN(Cc1ccncc1)C2`, with 10 µM (active); and `CC(C)NC(=O)N1CC[C@@]2(CCCNC2)C1`, with “inactive”; and `CC(C)NC(=O)N1CCCC2(CCN(C(=O)Oc3ccccc3)CC2)C1`, with 12.6 µM (active).
As to `CC(C)CN1CCC2(CC1)CCN(S(C)(=O)=O)CC2`, the Potency entry was “inactive”.
On the same count and under the same terms, the result for `CN1CCCC2(CCN(C(=O)c3csnn3)CC2)C1` reads “inactive”.
For `CC(C)CN1CCCC2(CCN(C(=O)c3ccncc3)CC2)C1`, the Potency is 12.6 µM (active).
`O=C(c1ccco1)N1CCC[C@@]2(CCN(Cc3ccncc3)C2)C1`: the Potency was 3.98 µM (active).
Still for that read-out and setting: the result for `O=C(Nc1ccccc1)N1CC2(CCN(C(=O)Oc3ccccc3)CC2)C1` reads 20 µM (active); that for `CC(C)CN1CC2(CCN(C(=O)Oc3ccccc3)CC2)C1`, “inactive”.
Regarding `O=C(Oc1ccccc1)N1CCC2(CCCN(Cc3ccccc3)C2)CC1`, the Potency result is “inactive”.
Turning to `O=C(Oc1ccccc1)N1CCC2(CC1)CN(Cc1ccncc1)C2`, the Potency is 10 µM (active).
Still for that read-out and setting: then `O=C(Nc1cccc(F)c1)N1CC2(CCNCC2)C1`, with “inactive”.

Tested on in the next test: not listed separately
As to the kind of experiment: NFAT Signaling Pathway (AID 444; active means well fitted curve in either direction with a large enough effect, not every such curve was filed as active;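 further: carbachol stimulus at about its EC50 of 1 µM final; on the % scale 0 is the no-effect control and ±100 the full control effect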). The following applies: Jurkat NFAT-bla M1, carbachol, beta-lactamase ratio, 5 h; at 7.69 µM (top of the series). The method, boiled down: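 Jurkat cells with NFAT-driven β-lactamase reporter and co-expressed M1 receptor, stimulated with carbachol (final 1 uM, ~EC50), compound titration, 5 h at 37 °C. CCF4 loaded 1 h at RT; 460/530 nm ratio gave %activity and AC50.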
As for `CS(=O)(=O)N1CCC2(CCCN(Cc3ccncc3)C2)CC1`, the activity change, negative = inhibition was -20.7%.
Still for that read-out and setting: the result for `c1ccc(CN2CC[C@@]3(CCCNC3)C2)cc1` reads 2.89%; that for `O=C(c1ccncc1)N1CCC[C@@]2(CCN(Cc3nccs3)C2)C1`, 5.07%.
For `c1ccc(N2CC3(CCNCC3)C2)cc1`, the activity change, negative = inhibition is -5.86%.
The same measure, in the same setting: then `Clc1ccccc1-c1cncnc1NCCc1cnc[nH]1`, with -21.6%; and `CN1CC[C@@]2(CCCN(C(=O)Oc3ccccc3)C2)C1`, with 0.664%; and `c1csc(CN2CCC3(CCNCC3)CC2)n1`, with -5.8%.
The same measure, in the same setting: then `O=C(Nc1ccccc1)N1CC[C@@]2(CCCN(C(=O)Oc3ccccc3)C2)C1`, with 1.93%; and `CC(C)CN1CCC2(CC1)CCN(S(C)(=O)=O)CC2`, with 6.76%.
On the same count and under the same terms, the result for `O=C(c1ccco1)N1CCC[C@@]2(CCN(Cc3ccncc3)C2)C1` reads -1.52%; that for `O=C(Nc1ccccc1)N1CC2(CCN(C(=O)Oc3ccccc3)CC2)C1`, 23.8%.
For the compound `CC(C)CN1CC[C@@]2(CCCN(C(=O)c3ccncc3)C2)C1`, the activity change, negative = inhibition is -22.2%.
Still for that read-out and setting: the result for `Cc1noc(C)c1C(=O)N1CCC[C@@]2(CCN(CC(C)C)C2)C1` reads 12.5%.
The same measure, in the same setting: the result for `CC(C)CN1CC2(CCN(C(=O)Oc3ccccc3)CC2)C1` reads -14.8%; that for `N#Cc1cccc(NC(=O)N2CC3(CCN(C(=O)Oc4ccccc4)CC3)C2)c1`, 17.6%.
For the compound `O=C(c1cnccn1)N1CCC2(CC1)CN(Cc1ccncc1)C2`, the activity change, negative = inhibition is -23.5%.
